# Measured values taken from PubChem BioAssay (NCI).
# About 83,000 compounds went through this panel and 20% of them were active in at least one assay; those are over-represented in the sample as a whole.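 48-hour exposure, single concentration, 96-well plates; percent growth endpoint where 0 means no net growth. Active: below 10.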 A number with no mark means an inactive call. Activity calls are given as the source filed them.
# Assays:
# Test in all cases: NCI-60 one-dose screen, 48 h (100 = growth as untreated, 0 = no growth, -100 = all killed)
# Details in all cases: 10 µM
# DU-145 prostate = test system: DU-145 prostate
# K-562 leukemia = test system: K-562 leukemia
# MALME-3M melanoma = test system: MALME-3M melanoma
# MDA-MB-231 breast = test system: MDA-MB-231 breast
# RXF 393 renal = test system: RXF 393 renal
# SF-268 CNS = test system: SF-268 CNS
# SF-295 CNS = test system: SF-295 CNS
# SF-539 CNS = test system: SF-539 CNS
# UACC-257 melanoma = test system: UACC-257 melanoma
# M14 melanoma = test system: M14 melanoma
# HCT-15 colon = test system: HCT-15 colon
# HT29 colon = test system: HT29 colon
# SNB-75 CNS = test system: SNB-75 CNS
# SNB-19 CNS = test system: SNB-19 CNS
# PC-3 prostate = test system: PC-3 prostate
# SK-MEL-5 melanoma = test system: SK-MEL-5 melanoma
# UACC-62 melanoma = test system: UACC-62 melanoma
# LOX IMVI melanoma = test system: LOX IMVI melanoma
# SK-MEL-28 melanoma = test system: SK-MEL-28 melanoma
# U251 CNS = test system: U251 CNS
SMILES,growth (DU-145 prostate),growth (K-562 leukemia),growth (MALME-3M melanoma),growth (MDA-MB-231 breast),growth (RXF 393 renal),growth (SF-268 CNS),growth (SF-295 CNS),growth (SF-539 CNS),growth (UACC-257 melanoma) [%],growth (M14 melanoma),growth (HCT-15 colon),growth (HT29 colon),growth (SNB-75 CNS),growth (SNB-19 CNS),growth (PC-3 prostate),growth (SK-MEL-5 melanoma),growth (UACC-62 melanoma),growth (LOX IMVI melanoma),growth (SK-MEL-28 melanoma),growth (U251 CNS)
COc1ccc(/C(C#N)=C/c2ccccc2OC)cc1,68.1%,21%,19.9%,56.2%,25.5%,60.7%,22.9%,42.2%,47.8,20.7%,23.8%,6.29% (active),28.4%,51.9%,55.6%,9.12% (active),41.6%,37.2%,51.8%,
CC(C)(C)c1ccc(S(=O)(=O)Oc2ccc(NC(=O)C3CCCCC3)cc2)cc1,59.2%,27%,78.9%,72%,65.1%,70.6%,22.8%,73.2%,,60.1%,36.8%,44.9%,80.1%,49.2%,22.3%,26.3%,31.1%,48.7%,66.8%,43.9%
CC(=O)N[C@H](C(=O)N[C@@H](CCCNC(=N)N)C(=O)N[C@@H](CCCCN)C(=O)N[C@@H](CCCNC(=N)N)C(=O)NC(C(=O)N[C@@H](CC(C)C)C(=O)N[C@@H](CCCNC(=N)N)C(=O)N[C@@]1(C)CCC/C=C\CCC[C@@](C)(C(=O)N[C@@H](CCCNC(=N)N)C(=O)N[C@@H](CCC(=O)O)C(=O)N[C@@H](CC(C)C)C(=O)N[C@H](C(=O)N[C@@H](CCC(=O)O)C(N)=O)C(C)C)NC(=O)[C@H](CCC(N)=O)NC(=O)[C@H](CC(C)C)NC(=O)[C@H](CC(C)C)NC1=O)[C@@H](C)O)C(C)C (stereo not given in full),-58.3% (active),-44.5% (active),-68.7% (active),-52.1% (active),-43.9% (active),-80.9% (active),-4.34% (active),-78% (active),,-61.2% (active),16.2%,26.9%,-16.4% (active),31.7%,-75.5% (active),-83.9% (active),-68.1% (active),33.2%,-37.7% (active),-35.7% (active)
C#CCOc1c(OC)cc(C(=O)/C(C)=C/c2cccc(N=[N+]=[N-])c2)cc1OC,11.7%,14.4%,54.7%,30.5%,-8.56% (active),42.6%,8.17% (active),-12.5% (active),,5.53% (active),18.7%,2.11% (active),15.1%,34.5%,22.7%,35.2%,,30.4%,58.8%,18.7%
Cc1c2c[n+](C(C)C)ccc2c(C)c2c1[nH]c1ccccc12,36.1%,23.3%,-25.6% (active),35.3%,60.3%,15.3%,2.91% (active),20.8%,,30%,87.7%,21.5%,41%,4.83% (active),,-63.4% (active),10.5%,40.7%,15.7%,13.6%
Cc1noc(C)c1CSc1ccccc1C(=O)N1CCN(c2cccc(C(F)(F)F)c2)CC1,95.7%,52.8%,84.5%,65.7%,99.8%,95.3%,75.2%,87.4%,,71.6%,72.4%,69.4%,76.2%,81.5%,55.3%,43.5%,52.2%,74.9%,91.4%,88.2%
COc1cc(C(=O)/C=C/c2c[nH]c3ccccc23)cc(OC)c1OC,5.54% (active),11.3%,52.5%,13%,43%,20.3%,16.9%,-1.84% (active),,8.91% (active),19%,-21.1% (active),45.9%,34.9%,35.4%,-53.1% (active),30.6%,14.4%,64.7%,14.7%
O=C(O)c1ccc(-n2cc(CNc3ccc(Cl)cc3)c(-c3ccccc3)n2)cc1,95.7%,77.5%,79.9%,88.6%,98.6%,100%,80.5%,82.6%,,94.3%,70.5%,102%,78.4%,94.8%,97.2%,87.6%,67.6%,74.3%,92.8%,93.5%
Cc1c2cnccc2c(C)c2c1c1cc(O)ccc1n2C(C)C,12.1%,16.9%,-17.9% (active),9.51% (active),-39.5% (active),9.03% (active),34.5%,7.2% (active),,-19% (active),2.12% (active),25%,0.198% (active),18.3%,,-49.3% (active),-15.7% (active),-17.2% (active),6.18% (active),17.8%
CCn1c2ccc(O)cc2c2c(C)c3c[n+](C)ccc3c(C)c21,53.7%,60%,-20.4% (active),71.7%,57.1%,-10.1% (active),13.6%,12.1%,,51.8%,81.2%,55.8%,31%,-3.45% (active),,7.6% (active),16.6%,62.2%,31.8%,3.41% (active)
O=C(CN1CCN(C(=O)c2ccccc2)CC1)Nc1ccccc1SCc1ccccc1,101%,66%,86.1%,68.7%,111%,90.9%,86.9%,89.1%,,79.4%,87.3%,81%,75.6%,90.7%,57.9%,56.9%,52%,73.9%,98.2%,90.8%
CNC(=O)c1cn2c3c(c(N4CCN(C)CC4)c(F)cc3c1=O)OC[C@@H]2C,104%,102%,106%,102%,103%,97%,98.7%,105%,,106%,102%,96.2%,84.1%,106%,96.2%,101%,,94.8%,108%,99.5%
CNC(=O)c1cc(Oc2ccc3c(c2)sc2nc(-c4ccc(NC(=O)Nc5ccc(Cl)c(C(F)(F)F)c5)cc4)cn23)ccn1,75.5%,74.7%,83.7%,77.4%,84.6%,84.8%,76.3%,56.2%,,85.5%,71.4%,67.2%,66.6%,85.7%,64%,86.6%,88%,76.1%,88.4%,61.9%
COc1cc(Cc2cc(-c3ccccc3)n[nH]c2=O)cc(OC)c1OC,84.2%,19.3%,71.8%,54.7%,60%,69.8%,61.3%,61.4%,,18.4%,34.5%,18.3%,55.5%,62.9%,61.9%,50.4%,43.3%,45.5%,70%,48.7%
O=C(Nc1ccc(OS(=O)(=O)c2ccccc2)cc1)C1CCCCC1,92.8%,60.6%,81.9%,73.1%,87.5%,90.2%,89.7%,80.4%,,70.3%,67.7%,39.3%,95.7%,89.2%,72.7%,77.1%,89.5%,86.2%,91.7%,69.6%
